KCNQ2 enhance: enhances the rat KCNQ2 potassium channel. O88943. CHO-K1 KCNQ2, FluxOR thallium flux fluorescence; stronger effect = higher value. B-score at 10 µM. 310,000 tested, 0.54% active. AID 2239;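 active = fluorescence ratio B-score at least 3 SD of library B-scores, with initial fluorescence B-score within 3 of them, cut at about 5.3 in these data; same plate scores as AID 2156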;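 also: B-score of peak minus minimum over baseline fluorescence ratio after K+ and Tl+ stimulus; positive B-score means potentiation of KCNQ2 with more thallium influx and brighter signal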
Target sequence (O88943 whole entry, looked up): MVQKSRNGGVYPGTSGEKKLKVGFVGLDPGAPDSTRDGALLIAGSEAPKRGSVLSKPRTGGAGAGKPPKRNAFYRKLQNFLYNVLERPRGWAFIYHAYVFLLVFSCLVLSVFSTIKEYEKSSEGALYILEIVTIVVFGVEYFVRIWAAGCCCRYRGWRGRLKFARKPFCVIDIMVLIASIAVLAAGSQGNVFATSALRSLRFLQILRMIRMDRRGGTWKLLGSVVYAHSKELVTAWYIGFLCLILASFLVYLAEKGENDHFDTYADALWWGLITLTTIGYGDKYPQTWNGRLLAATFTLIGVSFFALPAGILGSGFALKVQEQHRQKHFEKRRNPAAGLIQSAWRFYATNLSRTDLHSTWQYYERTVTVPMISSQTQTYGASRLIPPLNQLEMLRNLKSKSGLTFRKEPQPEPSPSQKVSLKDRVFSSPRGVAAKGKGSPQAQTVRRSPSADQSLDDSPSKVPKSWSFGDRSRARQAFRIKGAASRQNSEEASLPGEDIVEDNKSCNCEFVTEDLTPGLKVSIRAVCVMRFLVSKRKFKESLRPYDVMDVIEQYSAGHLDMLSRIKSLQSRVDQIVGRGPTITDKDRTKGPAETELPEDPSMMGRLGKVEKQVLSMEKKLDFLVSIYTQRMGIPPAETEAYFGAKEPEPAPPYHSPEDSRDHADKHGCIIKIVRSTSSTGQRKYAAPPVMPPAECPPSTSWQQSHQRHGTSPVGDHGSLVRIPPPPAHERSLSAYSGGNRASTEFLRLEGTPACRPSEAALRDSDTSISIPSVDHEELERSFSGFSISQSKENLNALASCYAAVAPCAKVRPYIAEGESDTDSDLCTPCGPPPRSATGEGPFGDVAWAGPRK
KCNQ2 inh: inhibitors of rat KCNQ2 potassium channel; B-score at 10 µM; O88943; AID 2156; 310,000 tested, 1.1% active; CHO-K1 KCNQ2, FluxOR thallium flux, 20 min; stronger effect = lower value;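 active = fluorescence ratio B-score at most minus 3 library SDs, with starting brightness B-score within 2 library SDs, cut at about -5.5 in these data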
Kir21 conf inh: confirmation of mouse Kir2.1 potassium channel inhibitors; shares compounds with KCNQ2 enhance; Kir2.1-expressing cells, FluxOR thallium flux fluorescence; stronger effect = lower value; Tl flux remaining, % of negative control (stronger effect = lower value), % at 10 µM; 2,300 tested, 41% active; AID 2032;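 active = Primary-screen hit whose thallium flux fell at least 3 control SD below untreated wells in both duplicates, with normal baseline fluorescence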
HEK293 ctr: counter-screen for Kir2.1 inhibitors: effect in parental HEK293 cells; FluxOR signal as % of negative control (100 = no effect), % at 10 µM; FluxOR thallium flux fluorescence; 0% = unstimulated blank wells; 2,300 tested, 19% active; shares compounds with KCNQ2 enhance;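 active = dye signal at least 3 control SD above or below untreated wells in both duplicates, raw fluorescence within 3, either direction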;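 also: percent is based on the flux ratio of peak minus minimum fluorescence over baseline F0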
CHO-K1 ctr: parental CHO-K1 activity in KCNQ2 potentiator counter-screen. shares compounds with KCNQ2 enhance. parental CHO-K1 cells, FluxOR thallium flux fluorescence; zero = vehicle mean+3SD, 100% = vehicle-minus-blank window. activity increase over 3SD of controls, % at 10 µM. 1,200 tested, 43% active;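 active = signal rise of at least 3 SD above the untreated control mean, in both duplicate wells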;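 also: counter screen of KCNQ2 potentiator hits so any rise reflects channel-independent effects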
KCNQ1 sel pot: human KCNQ1 counter-target activity of KCNQ2 potentiators; shares compounds with KCNQ2 enhance; CHO KCNQ1 stable, FluxOR thallium flux fluorescence; beyond 3SD, as % of vehicle-control signal; activation over 3SD threshold, % at 10 µM; 1,200 tested, 28% active;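 active = fluorescence ratio rise of at least 3 SD of vehicle wells above their mean, in both replicate wells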
KCNQ2 pot conf: rat KCNQ2 channel potentiator confirmation | shares compounds with KCNQ2 enhance | CHO-KCNQ2 cells, FluxOR thallium flux fluorescence | potentiation, less the hit threshold, % at 10 µM | 1,200 tested, 68% active | AID 2287;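 active = fluorescence ratio rising 3 SD or more over the vehicle control mean in both replicates, plus primary screen hit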;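 also: peak minus minimum thallium fluorescence divided by baseline after K/Tl stimulus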
Kir21 spec: mouse Kir2.1 off-target activity of KCNQ2 potentiators; shares compounds with KCNQ2 enhance; HEK293 Kir2.1, FluxOR thallium flux fluorescence; activity over 3SD threshold, % at 10 µM; 1,200 tested, 2% active; AID 2345;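 active = fluorescence ratio rise of at least 3 SD above the vehicle-control mean, seen in both replicates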
KCNQ2 W236L MoA: potentiates the retigabine-insensitive rat KCNQ2 W236L mutant channel | shares compounds with KCNQ2 enhance | CHO KCNQ2-W236L, automated patch clamp current | current increase over 3SD of negative controls (%), stronger effect = higher value, % at 25 µM | 940 tested, 10% active | AID 2558;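 active = current increase at least 3 SD of the untreated controls above them in both duplicate recordings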
Large screens that a line does not name were inactive (follow-up assays come after a bar, where shown). Shown are actives, neighbours in structure and some others; about 1.6% of the full set was active somewhere.

CN(C)c1nc(C#N)nc(N(C)C)n1	none
CCCCn1c(N)c(N(CCOC)C(=O)COC(=O)CCOc2ccccc2)c(=O)[nH]c1=O	none (no result: KCNQ2 enhance) | Kir21 conf inh inactive | HEK293 ctr inactive
COc1ccccc1-c1noc2ncnc(Nc3cccc(C)c3C)c12	none
COc1cc(/C=N/c2oc(-c3ccccc3)cc2C#N)ccc1O	none (no result: KCNQ2 enhance)
CCN(Cc1ccccc1)C(=S)NC(=O)c1ccccc1Br	KCNQ2 enhance 8.6 | Kir21 conf inh inactive | HEK293 ctr 418% | CHO-K1 ctr inactive | KCNQ1 sel pot 52 | KCNQ2 pot conf 46 | Kir21 spec inactive | KCNQ2 W236L MoA inactive
COc1ccc(Cc2nnc(SC(C)C(=O)Nc3ccc(F)cc3Cl)o2)cc1 (configuration not stated)	none (no result: KCNQ2 enhance)
Cc1cc2cc(C(c3nnnn3C(C)(C)C)N(Cc3ccco3)CC3CCCO3)c(=O)[nH]c2cc1C (configuration not stated)	none
CCCCc1ccc(NC(=O)CC(C)C)cc1	KCNQ2 enhance 7.4 | Kir21 conf inh inactive | HEK293 ctr 280% | CHO-K1 ctr inactive | KCNQ1 sel pot inactive | KCNQ2 pot conf 94 | Kir21 spec inactive | KCNQ2 W236L MoA inactive
CS(=O)(=O)Cc1ccc(C(=O)N(CCc2ccccc2)Cc2ccccc2)cc1	none (no result: KCNQ2 enhance)
Cc1cccc(CCNC(=O)COc2cc(=O)n(C)c3ccccc23)c1	none (no result: KCNQ2 enhance)
CN(C)CCCOc1ccc(C(C)(C)c2ccccc2)cc1	none (no result: KCNQ2 enhance) | Kir21 conf inh 36.5% | HEK293 ctr inactive
COC(=O)c1cccc(NC(=O)CC2C(=O)NCCN2C(=O)Nc2cc(C)cc(C)c2)c1 (configuration not stated)	none
Cc1cccnc1Nc1nc(-c2ccc(O)cc2)cs1	none (no result: KCNQ2 enhance)
O=[N+]([O-])c1ccc(Oc2ccc(S(=O)(=O)Nc3ccccc3)cc2)cc1	none
COc1ccccc1OCCCc1c(C)n[nH]c1C	KCNQ2 enhance 5.8 | Kir21 conf inh inactive | HEK293 ctr inactive | CHO-K1 ctr 42 | KCNQ1 sel pot inactive | KCNQ2 pot conf inactive | Kir21 spec inactive | KCNQ2 W236L MoA inactive
C=CCN1C(=O)c2ccc(C(=O)N(CCOC)c3c(N)n(CCCC)c(=O)[nH]c3=O)cc2C1=O	none (no result: KCNQ2 enhance)
COc1ccc(CNCC(O)(c2ccccc2)c2ccc(F)cc2)cc1 (configuration not stated)	none (no result: KCNQ2 enhance) | Kir21 conf inh 42% | HEK293 ctr inactive
COC(=O)CSc1nc2c(c(-c3ccc(C)o3)c1C#N)CCCC2	KCNQ2 enhance 22 | Kir21 conf inh inactive | HEK293 ctr inactive | CHO-K1 ctr inactive | KCNQ1 sel pot inactive | KCNQ2 pot conf 41 | Kir21 spec inactive | KCNQ2 W236L MoA inactive
CCCC1=NN2C(=N)/C(=C\c3cc(C)n(Cc4ccccc4)c3C)C(=O)N=C2S1	KCNQ2 enhance 12 | Kir21 conf inh inactive | HEK293 ctr inactive | CHO-K1 ctr 21 | KCNQ1 sel pot inactive | KCNQ2 pot conf inactive | Kir21 spec inactive | KCNQ2 W236L MoA inactive
CC(C(=O)N1CCc2ccccc2C1)N1C(=O)c2ccccc2C1=O (configuration not stated)	none
COc1ccc(OC)c(S(=O)(=O)N2CCC(C(=O)NCc3ccncc3)CC2)c1	none (no result: KCNQ2 enhance)
Clc1cccc(NCc2nnc(SCc3ccccc3)o2)c1	KCNQ2 enhance 22.3 | Kir21 conf inh inactive | HEK293 ctr inactive | CHO-K1 ctr 46.0 | KCNQ1 sel pot inactive | KCNQ2 pot conf inactive | Kir21 spec inactive
COc1ccc(/C=C2\C(=O)c3ccccc3OC2c2ccccc2)cc1 (configuration not stated)	none (no result: KCNQ2 enhance)
CS(=O)(=O)c1ccccc1-c1nnc(NC(=O)c2cccc(N3C(=O)CCC3=O)c2)o1	none
CC1CCc2c(sc3ncn(CC(=O)N4CCCCC4)c(=O)c23)C1 (configuration not stated)	none
Cc1[nH]c2ccccc2c1SCC(=O)N1CCCc2ccccc21	none (no result: KCNQ2 enhance) | Kir21 conf inh 54% | HEK293 ctr inactive
Nc1ncccc1OCc1ccc(Cl)c(Cl)c1	KCNQ2 enhance 5.4 | Kir21 conf inh inactive | HEK293 ctr inactive | CHO-K1 ctr inactive | KCNQ1 sel pot inactive | KCNQ2 pot conf inactive | Kir21 spec inactive
COc1ccccc1C1c2ccc3ccccc3c2Oc2ncn(CCN(C)C)c(=N)c21 (configuration not stated)	none (no result: KCNQ2 enhance)
C=CCn1c(NCc2cc(Cl)ccc2O)nc2ccccc21	none (no result: KCNQ2 enhance)
COc1ccc(Br)cc1/C=N/Nc1cccc(C(=O)O)c1	none
COc1ccc(C2c3ccc4ccccc4c3Oc3ncn(CCCN(C)C)c(=N)c32)cc1 (configuration not stated)	KCNQ2 inh -6.1 | Kir21 conf inh 36% | HEK293 ctr inactive
COc1cc(CNCCN2CCOCC2)ccc1OCc1ccc(Cl)cc1	none
